# Laboratory results as given in PubChem BioAssay (Tox21).
# Where “and” joins values, the source holds several entries; their conditions need not be identical. Identical values can stand only once. Results filed as inconclusive are left out. Calls of active or inactive are those of the source. The call rests on the fitted dose curve; in most records, active means well fitted inhibition curve with a large enough effect in the signal ratio in the repeat runs; inconclusive means weak or mixed curves, or effect the other way; inactive means flat fitted curve, though single readings scatter; the % refers to the signal ratio.
# Experiment: qHTS assay for small molecule disruptors of the mitochondrial membrane potential (AID 720635)
# Details: HepG2 mitochondrial membrane potential, Mito-MPS dye ratio; series mostly up to 83.2 µM; ratio activity, negative = MMP loss: at the top concentration
# In short: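 HepG2 cells exposed to compound 1 hr at 37C, then Mito-MPS dye 30 min. Ratio read of aggregate (540/590 nm) versus monomer (490/535 nm) fluorescence.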
# On the % scale 0 is the no-effect control and ±100 the full control effect; potency means the concentration at half of the fitted maximal effect.
SMILES,Potency,"ratio activity, negative = MMP loss"
CC(C)(C)c1cccc(O)c1,48.6 µM (active),–
CCOc1ccccc1N,–,8.08% (inactive)
CCCCCCC,–,-15.1% [at 95.3 µM] (inactive)
CCN1CC(CCN2CCOCC2)C(c2ccccc2)(c2ccccc2)C1=O (stereo unspecified),–,-13.5% (inactive)
COC(=O)C(C)O (stereo unspecified),–,15% [at 95.3 µM] (inactive)
O=C1CCCc2ccccc21,–,10.5% [at 95.3 µM] (inactive)
NC(=O)Cc1cccc(C(=O)c2ccccc2)c1N,–,17% (inactive)
C=CC1CO1 (stereo unspecified),–,5.33% [at 95.3 µM] (inactive)
CCN[C@H]1CN(CCCOC)S(=O)(=O)c2sc(S(N)(=O)=O)cc21,–,12.5% [at 39.1 µM] (inactive)
CCCNC(C)C(=O)Nc1c(C)csc1C(=O)OC (stereo unspecified),–,11.4% [at 39.1 µM] (inactive)
CC(=O)N[C@@H](CC(C)C)C(=O)O,–,15.1% (inactive)
O=C(O[C@@H](C(=O)O)[C@@H](OC(=O)c1ccccc1)C(=O)O)c1ccccc1,–,13.4% [at 95.3 µM] (inactive)
C=CC(C)(O)CC/C=C(\C)CCC=C(C)C (stereo unspecified),12.4 µM (active) and 27.3 µM (active),–
CC(C)C(=O)OCC(C)(C)C(O)C(C)C (stereo unspecified),–,-25.6% [at 95.3 µM] (inactive)
Cc1ccccc1C(=O)Nc1ccc(C(=O)N2CCCC(O)c3cc(Cl)ccc32)c(C)c1 (stereo unspecified),10.6 µM (active),–
CC(C)C(=O)OC/C=C/c1ccccc1,–,5.89% (inactive)
CCOC(=O)[C@H](CCc1ccccc1)N[C@@H](C)C(=O)N1Cc2cc(OC)c(OC)cc2C[C@H]1C(=O)O,–,8.61% (inactive)
CCOC(=O)C(Br)c1ccccc1 (stereo unspecified),–,-17.2% (inactive)

SMILES,Potency,"ratio activity, negative = MMP loss"
C=C(C)C(=O)OCCOP(=O)(O)O,–,27.2% [at 95.3 µM] (inactive)
NC/C=C/C(=O)O,–,24.9% (inactive)
CC(C)c1ccccc1,–,10.7% [at 95.3 µM] (inactive)
CCCCCCCCCC/C=C/C#N,–,-9.87% (inactive)
COc1ccccc1N1CCN(CCCNc2cc(=O)n(C)c(=O)n2C)CC1,inactive,–
O=C1N(c2ccccc2)c2ccccc2C1(Cc1ccncc1)Cc1ccncc1,–,-3.75% (inactive)
OCc1c2ccccc2cc2ccccc12,30.7 µM (active),–
CC(C)(CO)[C@@H](O)C(=O)NCCC(=O)O,inactive,–
NCCC(O)(P(=O)(O)O)P(=O)(O)O,–,-17.5% (inactive)
CN(C)Cc1ccccc1,–,18.8% (inactive)
CC/C=C\CCOC(=O)CCCCC,–,8.2% (inactive)
COC(=O)c1ccc(OC)cc1,–,17.5% (inactive)
Cc1cc(S(=O)(=O)O)c(N)cc1Cl,–,7.84% [at 95.3 µM] (inactive)
O=C(O)c1ccccc1Nc1cc(Cl)ccc1C(=O)O,–,-2.2% (inactive)
CCCCNC(=S)NCCCC,–,-28% (inactive)
O=C(O)c1cccc(Cl)c1Cl,–,-19.2% (inactive)
C=CCc1cc(OC)c(O)c(C(=O)NCCO)c1,–,-12.1% (inactive)
CC(C)(C)c1ccc(OC(=O)c2ccccc2O)cc1,24.3 µM (active),–
